Source: ChEMBL document CHEMBL3988442, “University of Dundee, Small-Polar-MMV Screening Library” (2021)

species: Homo sapiens; experiment: To identify inhibition of the IFN signalling (Jak-Stat) pathway via expression of an eGFP reporter gene under the control of an IFN-stimulated response element (ISRE) containing MxA promoter.; assay type: functional; set-up: scale not given: direction of the effect not stated beside the values; details: 30 µM

| Compound | Percent Effect |
| --- | --- |
| CC(C)c1nc(C2CCCN(C(=O)c3ccnc(N(C)C)c3)C2)no1 (centres undefined) | 26.1% |
| Cc1cnc(CN2CCCC(c3cc(C(N)=O)[nH]n3)C2)cn1 (centres undefined) | 6.6% |
| Cc1cnn(CC2CCCN2C(=O)c2cccnc2N(C)C)c1 (centres undefined) | -17.9% |
| CC(NC(=O)NCc1cccc(Cl)c1)(C(=O)O)c1ccco1 (centres undefined) | -2.55% |
